Assay outcomes: PubChem, National Center for Advancing Translational Sciences (NCATS)
Rows were chosen to be rich in hits. Some 3.8% of all compounds tested hit in one or more screens of this group.
Sfp PPTase inh – inhibitors of Bacillus subtilis Sfp phosphopantetheinyl transferase | Q9F4F7 | Potency, µM, without a hit: largest response in the series, negative = inhibition, actives largely listed as inhibitors | 310,000 compounds, 3.5% hits | Biochemical Sfp PPTase activity, qHTS | AID 1490;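 note: the enzyme is Sfp with the accession as filed and its product quenches rhodamine fluorescence; 0% = enzyme reaction without inhibitor and -100% = no enzyme wells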
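With Hepes-Na pH 7.6 buffer containing 10 mM MgCl2, Sfp (15 nM) modified BHQ-2-YbbR (12.5 uM) using rhodamine-CoA (5 uM). Two reads 30 minutes apart at 525/598 nm yielded each well's rate.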
KAT2A inh – inhibitors of human GCN5L2 histone acetyltransferase; GCN5L2 HAT assay, ThioGlo1 CoA-SH fluorescence; AID 504327; Q92830; 390,000 compounds, 0.21% hits; Potency, µM (highest dose often 58.9 µM), for inactives: top-dose activity change, negative = inhibition, actives largely listed as inhibitors
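GCN5L2 (20nM final) in 50mM HEPES, 0.1mM EDTA pH 7.5, 0.01% Tween-20 was preincubated 15 min at room temperature with compound, then given ThioGlo1 (50uM), H3(1-25) peptide (75uM) and acetyl-CoA (70uM); CoA-thiol fluorescence (Ex340/Em540) was read at 0 and 20 min.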
GLS inhibitor – inhibitors of human glutaminase (GLS); O94925; GLS enzymatic activity, qHTS titration; Potency, µM (titrated, usually from 45.5 µM), for inactives: at the highest dose activity change, negative = inhibition, usual class: inhibitors; 410,000 compounds, 0.21% hits; AID 624170
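Read-out is an Amplex red fluorescence increase coupled through glutamate oxidase and HRP, measured before and after 30 min room-temperature incubation. hKGA is in 45 mM KH2PO4 (pH 8.2) with 0.02% Tween-20; glutamine added as 1mM solution.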
VDR inh – vitamin D3 receptor (human) inhibition; Potency, µM, without a hit: max response, negative = inhibition, actives largely listed as inhibitors; P11473; VDR-SRC2-3 peptide fluorescence polarization, 2 h; 400,000 compounds, 0.93% hits; AID 504847
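Inhibition of the VDR/SRC2-3 peptide interaction is quantified by fluorescence polarization. Compounds (23 nl, pintool) incubate with the reagents for 2 hours at ambient room temperature.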
TrxR1 inh – rat TrxR1 inhibition. 390,000 compounds, 1% hits. recombinant rTrxR1, NADPH fluorescence consumption, selenite substrate. Potency, µM (doses to about 114 µM), for inactives: top-dose activity change, negative = inhibition, actives largely listed as inhibitors; note: nearly all actives have a fitted effect of over 65% in size
Target sequence (O89049 whole entry, looked up): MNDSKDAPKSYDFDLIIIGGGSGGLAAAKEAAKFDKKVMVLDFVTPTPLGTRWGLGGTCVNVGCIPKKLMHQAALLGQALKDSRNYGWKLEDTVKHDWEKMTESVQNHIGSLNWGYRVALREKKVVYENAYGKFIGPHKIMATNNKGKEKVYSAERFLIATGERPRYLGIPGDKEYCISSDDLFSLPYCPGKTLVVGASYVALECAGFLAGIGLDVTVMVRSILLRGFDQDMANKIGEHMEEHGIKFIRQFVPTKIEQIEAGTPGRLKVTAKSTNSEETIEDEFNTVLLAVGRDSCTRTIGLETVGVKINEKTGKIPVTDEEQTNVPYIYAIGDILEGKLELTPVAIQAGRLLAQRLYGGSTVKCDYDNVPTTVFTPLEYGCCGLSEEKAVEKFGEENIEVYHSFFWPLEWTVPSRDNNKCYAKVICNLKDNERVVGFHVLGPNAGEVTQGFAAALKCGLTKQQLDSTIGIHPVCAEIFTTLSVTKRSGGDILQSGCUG
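Rat TrxR1 (90 nM in the dispensed reagent) was pre-reduced with 400 uM NADPH for 5 min at room temperature, then incubated with compound for 15 min. After 400 uM selenite was added, NADPH fluorescence (Ex 340/Em 450 nm) was followed for 8 min.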
TrxR1 substrate – substrates of rat thioredoxin reductase 1; O89049; purified TrxR1 substrate turnover, NADPH consumption readout; Potency, µM (highest dose often 114 µM), inactives show top-dose activity change, negative = substrate turnover; 390,000 compounds, 0.01% hits; note: nearly all actives have a fitted effect of over 50% in size
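Rat TrxR1, dispensed at 90 nM, was prereduced with 400 uM NADPH (final) for 5 min at ~22 deg C, then incubated with compound 15 min before 400 uM selenite. A first-read NADPH fluorescence drop versus no-compound background flagged substrates.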
* = called active by the depositor; ! = a repeat was not active; [ ] = dose if it differs, or a comment. Calls come from the whole dose curve; as a rule, active = well fitted curve in the direction sought with a large enough effect; inconclusive = small, poorly fitted or top-dose-only effect, or another doubt; inactive = no such curve, though single readings can be large; an effect the other way counts as inactive or inconclusive. Unless noted, % is set by controls: 0 for no effect and ±100 for the full control effect; potency is the fitted concentration of half-maximal effect.

For O=C(/C=C/c1ccco1)N(c1ccccn1)c1ccccn1 the results were Sfp PPTase inh 39.8µM*, KAT2A inh inconclusive, GLS inhibitor 110.3%, VDR inh -5.5%, TrxR1 inh -46.0% and TrxR1 substrate -4.6%.
Screening Cc1ccc(N=C2NC(=O)CS2)cc1 returned Sfp PPTase inh 19.0%, KAT2A inh 1.5%, GLS inhibitor 6.7%, VDR inh -9.6%, TrxR1 inh 3.4% and TrxR1 substrate 1.0%.
Screening CCCSc1nnc(CN2CCOCC2)n1C returned Sfp PPTase inh 15.8%, KAT2A inh -0.8%, GLS inhibitor 0.6%, VDR inh -3.1%, TrxR1 inh -5.2% and TrxR1 substrate 1.0%.
Screening CC/C=C\C/C=C\C/C=C\C/C=C\C/C=C\CCCC(=O)O returned Sfp PPTase inh -0.8%, KAT2A inh -9.8%, GLS inhibitor 31.6µM* and VDR inh 39.8µM*!.
For N#Cc1c(-c2ccccc2)cc(-c2ccccc2)nc1SCC(=O)Nc1ccc(Cl)cc1 the results were KAT2A inh 1.1%, GLS inhibitor -15.0%, VDR inh -14.4%, TrxR1 inh 14.5% and TrxR1 substrate 5.2%.
COc1cccc2sc(NNC(=O)C3COc4ccccc4O3)nc12 (stereo not drawn) was read as Sfp PPTase inh 79.4µM*, KAT2A inh -3.1%, GLS inhibitor inconclusive, VDR inh 10.4%, TrxR1 inh 23.9%[57.1 µM] and TrxR1 substrate -7.5%[57.1 µM].
For CCN(C(=O)COC(=O)c1cc(-c2ccc(C)o2)nc2ccccc12)C1CCS(=O)(=O)C1 (stereo not drawn) the results were Sfp PPTase inh 20µM*, KAT2A inh inconclusive, GLS inhibitor -23.3%, VDR inh -1.3%, TrxR1 inh -2.6%[57.1 µM] and TrxR1 substrate 14.9%[57.1 µM].
`CN(C)c1ccc(N=Cc2ccco2)cc1` gave Sfp PPTase inh 44.7µM*, KAT2A inh -9.8%, GLS inhibitor 39.1%, VDR inh 2µM*, TrxR1 inh -14.0%[57.1 µM] and TrxR1 substrate 1.4%[57.1 µM].
`Cc1ccc(NC(=O)CSc2ccc(-c3ccco3)nn2)c(C)c1` gave Sfp PPTase inh 56.2µM*, KAT2A inh -6.8%, GLS inhibitor 1.3%, VDR inh 0.0%, TrxR1 inh inconclusive and TrxR1 substrate -1.9%.
Screening COc1ccc(CCNC(=O)CSc2ccc(-c3ccco3)nn2)cc1 returned Sfp PPTase inh -61.0%, KAT2A inh inconclusive, GLS inhibitor -1.5%, VDR inh 5.6%, TrxR1 inh -46.4% and TrxR1 substrate 12.7%.
Screening Cc1cc(=O)oc2cc(O[C@@H]3O[C@H](CO)[C@H](O)[C@H](O)[C@H]3O)ccc12 returned Sfp PPTase inh 4.3%, KAT2A inh -1.7%, GLS inhibitor -7.4%, VDR inh -1.3%, TrxR1 inh 2.2%[57.1 µM] and TrxR1 substrate 5.0%[57.1 µM].
For CCN(CC)c1ccc2nc3c4ccccc4c(=O)cc-3oc2c1 the results were Sfp PPTase inh 2.3%, KAT2A inh 0.6%, GLS inhibitor -1.5%, VDR inh inconclusive, TrxR1 inh 3.5% and TrxR1 substrate -6.1%.
`COc1ccc2[nH]c3c(c(=O)c2c1)CCCC3` gave GLS inhibitor 1.5%.
Screening CCCS(=O)(=O)c1c(S(=O)(=O)CCC)c2c(N)cccn2c1C(=O)c1ccc(F)cc1 returned Sfp PPTase inh 22.4µM*, KAT2A inh -15.7%, GLS inhibitor 17.8%, VDR inh 5.7%, TrxR1 inh -17.6% and TrxR1 substrate -15.3%.
`O=S(=O)(Nc1ccc(Cl)cc1)c1ccc(N2CCOCC2)c(NC(=S)NCCN2CCOCC2)c1` gave Sfp PPTase inh 3.98µM*, KAT2A inh -17.1%, GLS inhibitor -17.3%, VDR inh inconclusive, TrxR1 inh 9.5%[57.1 µM] and TrxR1 substrate 7.6%[57.1 µM].
`Cn1c(O)c(N=Nc2ccccc2)c2ccccc21` gave Sfp PPTase inh 50.1µM*, KAT2A inh 20.1%, GLS inhibitor 31.8%, VDR inh -11.9%, TrxR1 inh -14.7% and TrxR1 substrate -15.8%.
`O=C(CN1CCN(c2ccc(F)cc2)CC1)c1ccc2c(c1)OCO2` gave Sfp PPTase inh -21.1%, KAT2A inh -14.9%, GLS inhibitor 18.4%, VDR inh -7.6%, TrxR1 inh 25.1µM* and TrxR1 substrate 4.2%.
`CC(=O)C(C)Oc1ccc2c3c(c(=O)oc2c1)CCCCC3` (stereo not drawn) gave Sfp PPTase inh 70.8µM*, KAT2A inh -3.9%, GLS inhibitor -9.5%, VDR inh 15.1%, TrxR1 inh 31.9% and TrxR1 substrate 351.1%.
`COc1ccc(CCN2C(=O)c3ccccc3NC2c2cc(Cl)c(O)c(OC)c2)cc1` (stereo not drawn) gave Sfp PPTase inh -13.1%, KAT2A inh -14.3%, GLS inhibitor 4.3%, VDR inh -4.2%, TrxR1 inh 15.8% and TrxR1 substrate 41.3%.
`c1coc(-c2nnc(-c3ccco3)nn2)c1` gave Sfp PPTase inh -65.1%, KAT2A inh -22.1%, GLS inhibitor 7.94µM*, VDR inh 89.1µM*, TrxR1 inh inconclusive and TrxR1 substrate 3.9%[57.1 µM].
`C/C(=C\C[Si](C)(C)C)CCC=O` gave Sfp PPTase inh 63.1µM* and VDR inh -10.8%.
Screening COc1ccc(C(=O)Oc2ccc(Br)cc2C(=S)N2CCOCC2)cc1 returned Sfp PPTase inh -5.7%, KAT2A inh -1.2%, GLS inhibitor -1.0%, VDR inh 25.2%, TrxR1 inh -9.2%[57.1 µM] and TrxR1 substrate -11.0%[57.1 µM].
For CCN1CCc2c(sc(NC(=S)NC(=O)c3ccccc3)c2C#N)C1 the results were Sfp PPTase inh 56.2µM*, KAT2A inh inconclusive, GLS inhibitor 42.8%, VDR inh 79.4µM*, TrxR1 inh 17.8µM* and TrxR1 substrate -8.3%.
For CCOC(=O)Nc1ccc2c(c1)N(C(=O)CCN(CC)CC)c1ccccc1CC2 the results were Sfp PPTase inh 8.5%, KAT2A inh -5.4%, GLS inhibitor -1.2%, VDR inh 3.2%, TrxR1 inh 10.0% and TrxR1 substrate 0.4%.
C/C(CC(=O)Nc1ccc(N(C)C)cc1)=N\NC(=O)c1ccncc1 was read as Sfp PPTase inh -5.4%, KAT2A inh 2.1%, GLS inhibitor inconclusive, VDR inh -19.1%, TrxR1 inh -11.9%[57.1 µM] and TrxR1 substrate 8.4%[57.1 µM].
COCc1cc(=O)n2[nH]c(-c3ccsc3-n3c(C)ccc3C)cc2n1 was read as Sfp PPTase inh 56.2µM*, KAT2A inh -9.1%, GLS inhibitor inconclusive, VDR inh -0.3%, TrxR1 inh inconclusive and TrxR1 substrate 8.6%[57.1 µM].
`COC(=O)c1c(C)[nH]c(-c2csc(N)n2)c1C` gave Sfp PPTase inh 44.7µM*, KAT2A inh -2.4%, GLS inhibitor 12.6%, VDR inh 34.0%, TrxR1 inh 24.6% and TrxR1 substrate -4.1%.
CC[n+]1c(S(=O)(=O)[O-])ccc2ccc(C)cc21 was read as Sfp PPTase inh 17.5%, KAT2A inh -4.3%, GLS inhibitor -12.8%, VDR inh -9.2%, TrxR1 inh 37.4%[57.1 µM] and TrxR1 substrate -4.3%.
